# Test results from PubChem BioAssay.
# For part of these data: Results with a measured potency or affinity are listed apart. Active and inactive are the calls of the source.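 Rule for the calls, unless noted: active = fitted half-maximal concentration within the tested dose range, moderate curve steepness, a statistically real signal drop, and little compound fluorescence or tag-binding interference; inactive = the rest.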
# Assays:
# [1] = molecular target: Cell division control protein 42 homolog (Homo sapiens) (UniProt P60953); assay: activated mutant Cdc42 GTP-binding inhibitors, dose response, biochemical, multiplex bead flow cytometry, Bodipy-FL-GTP (AID 1333)
# [2] = molecular target: Cell division control protein 42 homolog (Homo sapiens) (UniProt P60953); assay: wildtype Cdc42 GTP-binding inhibitors, dose response, biochemical, multiplex bead flow cytometry, Bodipy-FL-GTP (AID 1334;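 active = fitted half-maximal concentration within the tested range, moderate curve steepness, significant signal drop, and little compound fluorescence or bead-linkage interference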); details: bead-based flow cytometry, Bodipy-FL-GTP binding to GST-Cdc42; at 100 µM (top of the series) unless noted
# [3] = molecular target: GTPase HRas (Homo sapiens) (UniProt P01112); assay: inhibitors of GTP binding to wildtype Ras, dose response, biochemical, multiplex bead flow cytometry (AID 1335;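 active = fitted half-maximal concentration within 10 nM to 100 µM, steepness 0.5 to 2, significant signal drop, low assay interference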); details: bead-based flow cytometry, Bodipy-GTP binding to GST-Ras; at 100 µM (top of the series) unless noted
# [4] = system: Ras-related protein Rab-7a (dog), GTP binding; assay: Rab7 GTP binding inhibitors, potency, dose response, biochemical, wildtype, multiplex bead flow cytometry (AID 1336; call rule not given here)
# [5] = molecular target: Ras-related C3 botulinum toxin substrate 1 (Homo sapiens) (UniProt P63000); assay: wildtype Rac1 GTP binding inhibitors, dose response, biochemical, multiplex bead flow cytometry (AID 1340;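 active = dose curve with midpoint inside tested range, moderate steepness, plateau gap beyond fit error, low compound glow and bead-link interference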); details: GST-Rac1 beads, Bodipy-FL-GTP binding; at 100 µM (top of the series) unless noted
# [6] = molecular target: GTPase HRas (Homo sapiens) (UniProt P01112); assay: activated Ras mutant GTP binding inhibitors, dose response, biochemical, multiplex bead flow cytometry (AID 1341;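 active = dose-response curve with midpoint inside the tested range, moderate steepness, significant amplitude and little compound fluorescence or bead-attachment interference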;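 note: GST-tagged constitutively activated Ras mutant immobilized on beads and multiplexed with other GTPases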)
# GTPase HRas (Homo sapiens), sequence (P01112 whole entry, looked up): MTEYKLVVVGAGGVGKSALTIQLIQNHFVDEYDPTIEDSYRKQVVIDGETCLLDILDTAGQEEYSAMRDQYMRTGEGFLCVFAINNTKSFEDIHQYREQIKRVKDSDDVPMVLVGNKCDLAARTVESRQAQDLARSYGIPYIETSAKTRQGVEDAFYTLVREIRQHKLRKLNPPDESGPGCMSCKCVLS
# Cell division control protein 42 homolog (Homo sapiens), sequence (P60953 whole entry, looked up): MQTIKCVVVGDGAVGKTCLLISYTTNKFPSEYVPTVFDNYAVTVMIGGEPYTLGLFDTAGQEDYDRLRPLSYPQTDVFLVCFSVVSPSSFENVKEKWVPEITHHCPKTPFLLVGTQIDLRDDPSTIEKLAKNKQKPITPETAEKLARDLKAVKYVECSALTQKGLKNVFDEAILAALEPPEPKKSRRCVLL
SMILES,outcome [1],"fluorescence, percent of control (lower = inhibition) [2] [%]","GTP binding, percent of control [3] [%]",outcome [4],"GTP binding signal, raw median fluorescence (lower = inhibition) (MCF (arbitrary fluorescence units)) [5]",outcome [6]
Cc1ccc2c(c1)c1nnc(SCC(=O)Nc3cccc(Cl)c3C)nc1n2CC(=O)O,inactive,35.2,80.1,inactive,245,inactive
COc1cc2c(cc1OC)-c1cc(NCc3ccccn3)nc(=O)n1CC2,inactive,30.7,68.3,inactive,182,inactive
COc1cccc(N2CCN(C(=O)CCCCCNc3nc(=S)[nH]c4ccccc34)CC2)c1,inactive,38.1,79.5,inactive,264,inactive
CCCc1cc(N2CCN(C(=O)c3ccco3)CC2)n2c(nc3ccccc32)c1C#N,inactive,34.7,79,inactive,240,inactive
O=C(O)COc1ccccc1/C=N/NC(=O)c1cc(-c2ccc(F)cc2)nc2ccccc12,inactive,30.7,80.5,inactive,177,inactive
N#Cc1c2nc3ccccc3nc2n2cc(NC(=O)c3ccc(F)cc3)ccc12,inactive,49.3,64.8,inactive,158,inactive
N#Cc1c(-c2cccc(Br)c2)cc(-c2ccco2)[nH]c1=O,inactive,23.1,58.9,inactive,182,inactive
C/C(=C1/SC(=S)N(CCC(=O)O)C1=O)c1ccc(O)cc1,inactive,29.5,80.9,inactive,254,inactive
CC(=O)Nc1ccc(/C=N/NC(=O)CCN2CCN(c3ccccc3)CC2)cc1,inactive,33.8,74.7,inactive,140,inactive
NC(=S)N=Nc1c(O)[nH]c2c(Br)cc(Br)cc12,inactive,32.3,73,inactive,198,inactive
Cc1cccc(CN2C(=O)N/C(=C/c3ccc(C)s3)C2=O)c1,inactive,72,82.5,inactive,201,inactive
COc1ccc(CC(=O)c2ccccc2C(=O)O)cc1,inactive,153,143,inactive,368,inactive
CCCN(N=Nc1cccc([N+](=O)[O-])c1)c1cccc([N+](=O)[O-])c1,inactive,84.9,156,inactive,170,inactive
COc1ccccc1C(=O)Nc1nc(-c2ccc3c(c2)OCCO3)cs1,inactive,28.6,77,inactive,216,inactive
O=C(O)c1cc(-c2ccc(/C=C3\NC(=O)N(c4ccc(Cl)cc4)C3=O)o2)ccc1Cl,inactive,25.6,66.3,inactive,160,inactive
O=C(Cn1c(-c2cscn2)nc2ccccc21)Nc1cc(F)ccc1F,inactive,33.9,75.9,inactive,210,inactive
COc1ccccc1CNC(=O)c1c(N)n(CCCN2CCOCC2)c2nc3ccccc3nc12,inactive,44.4,89.9,inactive,214,inactive
COCCN1C(=O)/C(=C/c2ccc(N3CCCC3)cc2)SC1=S,inactive,64.2,106,inactive,311,inactive
O=C(COc1ccccc1/C=C\c1[nH]c(=O)[nH]c(=O)c1[N+](=O)[O-])Nc1ccccc1,inactive,29.1,77.1,inactive,191,inactive
Cc1cccc(Cc2c(C)nc3nc(SCC(=O)O)nn3c2C)c1,inactive,30.6,81.6,inactive,227,inactive
COc1ccc(N=C2S/C(=C\c3ccc(N4CCOCC4)o3)C(=O)N2CCc2c[nH]c3ccccc23)cc1,inactive,133,212,inactive,210,inactive
COc1ccc(CC(=O)Nc2ccc(S(=O)(=O)NC(C)C)cc2)cc1,inactive,51.9,66.7,inactive,0,inactive
Cc1ccccc1NC(=O)C1CCCN1S(=O)(=O)c1cccc2cccnc12 (stereo not given),inactive,39.1,84.8,inactive,322,inactive
Cc1c(C=O)c2ccccn2c1C(=O)c1ccc(Cl)c([N+](=O)[O-])c1,inactive,31.5,78.3,inactive,247,inactive
CCOC(=O)N1CCN(Cc2cn[nH]c2-c2cc3ccccc3o2)CC1,inactive,34.4,82.1,inactive,246,inactive
CC1(C)Cc2c(sc(NC(=O)c3ccc(Br)o3)c2C#N)CO1,inactive,49.4,62.3,inactive,212,inactive
CN1CCN(c2ccccc2NC(=O)c2ccc(-c3cccc([N+](=O)[O-])c3)o2)CC1,inactive,40.2,93.9,inactive,308,inactive
Nc1ccc(-c2cn3cccnc3n2)cc1,inactive,40.9,88.5,inactive,287,inactive
CN(/N=C/C=C/c1ccccc1)C1=NS(=O)(=O)c2ccccc21,inactive,40.3,51.8,inactive,124,inactive
O=C(OC(C(=O)NCc1cccs1)c1ccccn1)c1cccs1 (stereo not given),inactive,83.4,162,inactive,175,inactive
